# Source: PubChem BioAssay (NCI)
# The panel holds about 83,000 compounds, 20% with a hit somewhere; the sample as a whole holds those more often.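 Cells were grown in 96-well plates and exposed to the test compound at a single concentration for 48 hours; results are reported as percent growth, with values below 10 considered active.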 A number with no mark means an inactive call. Activity calls are given as the source filed them.
# System: NCI/ADR-RES ovarian
# Assay: NCI-60 one-dose screen, 48 h (100 = growth as untreated, 0 = no growth, -100 = all killed)
# Settings: 10 µM unless noted
row,Compound,growth
1,O=C(NNC(=O)N1c2ccccc2C=Cc2ccccc21)c1ccc2ccccc2c1,93%
2,CCOC(=O)C1C(=O)C=C(c2ccc(OC)cc2)CC1c1sc(N(C)Cc2ccccc2)nc1Cl (centres undefined),88.2%
3,CCc1cnc(=S)n(-c2ccccc2)c1,98.3%
4,CCN(CC)c1ccc2[nH]c3c(C(N)=O)cc(=O)c(=O)c=3oc2c1,-0.316% (active)
5,CC1(C)C(=O)/C(=C\c2ccc(C(F)(F)F)cc2)C[C@]2(C)[C@H]3CC[C@@H]4[C@H]5[C@H](C(=O)/C=C/c6ccc(C(F)(F)F)cc6)CC[C@]5(CO)CC[C@@]4(C)[C@]3(C)CC[C@@H]12,99.1%
6,O=[N+]([O-])c1ccc(Sc2ncccn2)c([N+](=O)[O-])c1,53.8%
7,CC(C)(C)OC(=O)NC(CSCc1ccccc1)C(=O)ON1C(=O)CCC1=O (centres undefined),103%
8,C/C(=C\c1ccc(OCC(=O)O)c(Cl)c1Cl)[N+](=O)[O-],102%
9,CC(C)CC1NC(C)(C)CO1 (centres undefined),104%
10,CC(NNC(C)c1ccccc1)c1ccccc1 (centres undefined),105%
11,CC(C)(C)n1cc(-c2ccnc(NCCCNS(=O)(=O)c3ccc(C(F)(F)F)cc3)c2)c(-c2cccc(O)c2)n1,34.6%
12,CC(C)(C)n1cc(-c2ccnc(NCCCNS(=O)(=O)c3ccc(Br)cc3)c2)c(-c2cccc(O)c2)n1,43.7%
13,Cn1cc(-c2cnc3ccc(NC(=O)Nc4ccc(F)c(Br)c4)cc3n2)cn1,12.4%
14,CC(C)(C)c1[nH]nc2c1C(c1cc3ccccc3[nH]c1=O)Nc1cc(C(=O)Nc3ccc(Cl)cc3)ccc1N2 (centres undefined),95.3%
15,O=C([O][Sn]([O]C(=O)c1ccccn1)([c]1ccccc1)[c]1ccccc1)c1ccccn1,95.1%
16,CC(C)(C)N1CCC1C(N)=O (centres undefined),-4.51% (active)
17,CC(C)(C)n1cc(-c2ccnc(NCCCNS(=O)(=O)c3ccc(Cl)cc3)c2)c(-c2cccc(O)c2)n1,12.2%
18,O=C(Nc1ccc(NCCN2CCOCC2)nc1)c1ccc([N+](=O)[O-])cc1,105%
19,COc1cc(-c2ncn(/C=C\C(=O)OC(C)C)n2)cc(C(F)(F)F)c1,2.76% (active)
20,O=C(NNC(=O)N1c2ccccc2C=Cc2ccccc21)c1ccccc1,99.8%

row,Compound,growth
1,CC(C)(C)n1cc(-c2ccnc(NCCNS(=O)(=O)c3ccc(Cl)cc3)c2)c(-c2cccc(O)c2)n1,68.2%
2,Clc1ccccc1-c1nc2ccccc2[nH]1,-4.71% (active)
3,CC(C)(C)n1cc(-c2ccnc(NCCNS(=O)(=O)c3ccc(C(F)(F)F)cc3)c2)c(-c2cccc(O)c2)n1,56.7%
4,CC(=O)Oc1csc(N(C(C)=O)c2cc(C(=O)O)cc(C(=O)O)c2)n1,99.2%
5,COc1ccncc1S(=O)(=O)NC(=O)Nc1ccc(Cl)c(Cl)c1,89.8%
6,COc1ccc(-c2nc(/C=N/Nc3cc(C)nc4ccc(Cl)cc34)c(C)o2)cc1,-74.7% (active)
7,COc1ccc(C(=O)N2NC(=O)/C(=C/c3ccccc3F)N=C2c2ccccc2)cc1,105%
8,CCOC(=O)CC(=O)OC,113%
9,CN1C=CN(Cc2ccc(-c3ccccn3)nc2)[CH-]1.CN1C=CN(Cc2ccc(-c3ccccn3)nc2)[CH-]1.[Au+3],101%
10,COc1cccc(/C=C2\Oc3cc(OCCCN4CCCC4)ccc3C2=O)c1OC,97.3%
11,O=C1C(Cl)=C(Nc2ccccn2)C(=O)c2ccccc21,34.9%
12,Cc1ccc2[nH]c(=O)c3c(c2c1)Oc1ncn2nc(-c4ccco4)nc2c1C3c1ccc(Cl)cc1 (centres undefined),94.9%
13,COc1ccc(C2CC(c3ccc(OC)cc3OC)=NN2c2ccc(S(N)(=O)=O)cc2)cc1 (centres undefined),89.4%
14,c1ccc(-c2nnc(-c3ccccn3)s2)nc1,83%
15,Clc1cc2c(nn1)Nc1ccccc1S2,97.5%
16,O=[N+]([O-])c1cc(S(=O)(=O)Oc2ccccc2)ccc1Cl,46.6%
17,COc1cc(/C=N\NC(=O)CN2CCN(c3cc4c(cc3F)c(=O)c(C(=O)N/N=C/c3cc(OC)c(OC)c(OC)c3)cn4C3CC3)CC2)cc(OC)c1OC,103%
18,NC1=C(/C(N)=N/O)C(c2ccccc2)c2ccc3ccccc3c2O1 (centres undefined),-1.33% (active)
19,OCc1ncc(-c2ccccc2)s1,22.1%
